Common to all, as to test: DAPPL (digital affinity profiling via proximity ligation, sequencing); 10 mM Tris-HCl pH 7.5, 50 mM NaCl, 1 mM DTT, 4% glycerol, room temperature, 30 min; GST-TFs on glutathione beads, 16-mer random dsDNA library, 0.1% formaldehyde crosslink after washing; high values mean tight binding
Holding throughout (conditions): protein: recombinant; tags: N-terminal GST; dsDNA, one strand shown

In one assay the target is T1, FEV (Homo sapiens, UniProt Q99581 1-238).
T1 sequence: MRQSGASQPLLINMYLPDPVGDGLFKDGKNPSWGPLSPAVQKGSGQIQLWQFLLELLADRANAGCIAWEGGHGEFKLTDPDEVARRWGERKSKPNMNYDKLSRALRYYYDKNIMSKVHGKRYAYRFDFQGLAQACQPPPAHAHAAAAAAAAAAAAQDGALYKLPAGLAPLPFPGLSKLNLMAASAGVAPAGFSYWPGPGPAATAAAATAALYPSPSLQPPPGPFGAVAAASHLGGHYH
An outline of the steps: (§1)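 Binding signal is given per hexamer as its read frequency for a factor divided by its frequency in the tag-only sample. GST-fused human transcription factors were expressed in yeast, captured on glutathione beads, barcoded with DNA and pooled with that sample, then incubated with 200 nmole of a 16-mer random double-stranded DNA library in Tris/NaCl/DTT/glycerol buffer for 30 min at room temperature. The pools were then washed, crosslinked, proximity-ligated, amplified by PCR and sequenced on an Illumina NextSeq500.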

The target of a further assay is ETV5 (Homo sapiens, UniProt P41161 1-510). An outline of the steps:
as §1

A further assay addresses T2, SPIC (Homo sapiens, UniProt Q8N5J4 1-248).
T2 sequence: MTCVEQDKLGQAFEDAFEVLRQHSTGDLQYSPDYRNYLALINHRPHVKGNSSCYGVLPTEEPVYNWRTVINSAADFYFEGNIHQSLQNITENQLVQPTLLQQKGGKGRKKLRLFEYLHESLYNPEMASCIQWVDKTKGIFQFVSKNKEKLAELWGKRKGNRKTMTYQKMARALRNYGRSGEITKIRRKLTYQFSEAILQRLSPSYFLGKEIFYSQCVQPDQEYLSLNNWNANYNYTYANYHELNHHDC
An outline of the steps:
as §1

For the next assay, the target named is ELF4 (Homo sapiens, UniProt Q99607 1-663). The procedure, abridged:
as §1

The target in a further assay is T3, ELK4 (Homo sapiens, UniProt P28324-2 1-405).
T3 sequence: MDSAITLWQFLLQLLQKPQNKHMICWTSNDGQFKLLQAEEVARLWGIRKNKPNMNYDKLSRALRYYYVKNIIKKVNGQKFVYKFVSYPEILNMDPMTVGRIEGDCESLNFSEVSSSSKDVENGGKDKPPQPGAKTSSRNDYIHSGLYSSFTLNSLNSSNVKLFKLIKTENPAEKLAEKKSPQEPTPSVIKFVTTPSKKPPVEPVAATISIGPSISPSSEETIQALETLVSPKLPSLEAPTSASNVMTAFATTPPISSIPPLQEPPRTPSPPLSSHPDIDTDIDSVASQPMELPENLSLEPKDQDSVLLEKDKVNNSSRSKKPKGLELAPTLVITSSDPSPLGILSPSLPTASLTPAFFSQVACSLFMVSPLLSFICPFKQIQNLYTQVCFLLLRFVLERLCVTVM
The procedure, abridged: as §1

Another assay deals with T4, ETV2 (Homo sapiens, UniProt O00321 1-342).
T4 sequence: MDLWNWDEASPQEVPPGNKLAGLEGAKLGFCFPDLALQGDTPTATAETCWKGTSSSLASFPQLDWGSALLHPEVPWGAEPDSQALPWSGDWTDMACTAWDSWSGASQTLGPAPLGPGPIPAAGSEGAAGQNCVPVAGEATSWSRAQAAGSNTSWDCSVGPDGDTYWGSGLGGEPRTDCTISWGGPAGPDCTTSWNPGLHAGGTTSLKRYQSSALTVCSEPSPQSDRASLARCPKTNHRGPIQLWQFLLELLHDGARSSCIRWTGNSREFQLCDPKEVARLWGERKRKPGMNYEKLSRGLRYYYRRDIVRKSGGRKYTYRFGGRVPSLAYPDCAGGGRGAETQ
An outline of the steps: as §1

In a further assay the target is T5, ELF3 (Homo sapiens, UniProt P78545 1-371).
T5 sequence: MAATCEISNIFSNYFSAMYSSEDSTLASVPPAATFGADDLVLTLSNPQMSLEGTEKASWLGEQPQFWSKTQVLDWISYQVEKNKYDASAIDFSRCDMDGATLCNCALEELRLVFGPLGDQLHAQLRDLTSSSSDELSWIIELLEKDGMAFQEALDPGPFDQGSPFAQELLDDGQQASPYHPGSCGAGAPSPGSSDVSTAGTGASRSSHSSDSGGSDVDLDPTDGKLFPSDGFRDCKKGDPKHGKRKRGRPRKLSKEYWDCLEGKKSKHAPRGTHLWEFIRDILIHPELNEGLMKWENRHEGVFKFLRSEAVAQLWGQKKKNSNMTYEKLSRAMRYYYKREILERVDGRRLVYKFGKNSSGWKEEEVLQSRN
The procedure, abridged:
as §1

A further assay addresses ETV1 (Homo sapiens, UniProt P50549 1-477). An outline of the steps: as §1

Chain of ETV1 (P50549 whole entry): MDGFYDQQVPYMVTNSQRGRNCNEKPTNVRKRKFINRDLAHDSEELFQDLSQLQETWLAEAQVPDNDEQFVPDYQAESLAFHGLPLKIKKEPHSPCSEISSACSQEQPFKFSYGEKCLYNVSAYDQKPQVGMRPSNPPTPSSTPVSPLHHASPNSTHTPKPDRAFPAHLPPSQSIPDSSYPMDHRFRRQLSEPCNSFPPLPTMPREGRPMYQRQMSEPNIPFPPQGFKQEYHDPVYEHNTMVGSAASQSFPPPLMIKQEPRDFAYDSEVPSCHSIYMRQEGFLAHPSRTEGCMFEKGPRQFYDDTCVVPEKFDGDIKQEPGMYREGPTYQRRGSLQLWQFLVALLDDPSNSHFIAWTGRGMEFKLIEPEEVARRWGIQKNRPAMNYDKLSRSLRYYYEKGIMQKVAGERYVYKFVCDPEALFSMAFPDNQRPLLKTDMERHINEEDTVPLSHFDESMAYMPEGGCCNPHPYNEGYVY
Chain of ETV5 (P41161 whole entry): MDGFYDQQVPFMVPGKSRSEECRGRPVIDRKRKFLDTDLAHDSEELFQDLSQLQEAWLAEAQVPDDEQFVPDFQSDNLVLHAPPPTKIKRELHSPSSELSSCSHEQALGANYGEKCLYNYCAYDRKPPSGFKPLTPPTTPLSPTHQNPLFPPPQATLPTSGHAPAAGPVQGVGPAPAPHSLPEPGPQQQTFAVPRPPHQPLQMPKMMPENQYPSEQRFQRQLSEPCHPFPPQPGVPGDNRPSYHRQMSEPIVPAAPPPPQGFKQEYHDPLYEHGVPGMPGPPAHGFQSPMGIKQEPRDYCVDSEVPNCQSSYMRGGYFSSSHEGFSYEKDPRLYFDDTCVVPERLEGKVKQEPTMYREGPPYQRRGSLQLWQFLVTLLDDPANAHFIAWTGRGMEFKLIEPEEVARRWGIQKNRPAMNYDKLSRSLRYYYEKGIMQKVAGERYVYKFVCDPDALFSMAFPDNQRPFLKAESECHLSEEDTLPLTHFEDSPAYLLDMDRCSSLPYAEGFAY
Chain of ELF4 (Q99607 whole entry): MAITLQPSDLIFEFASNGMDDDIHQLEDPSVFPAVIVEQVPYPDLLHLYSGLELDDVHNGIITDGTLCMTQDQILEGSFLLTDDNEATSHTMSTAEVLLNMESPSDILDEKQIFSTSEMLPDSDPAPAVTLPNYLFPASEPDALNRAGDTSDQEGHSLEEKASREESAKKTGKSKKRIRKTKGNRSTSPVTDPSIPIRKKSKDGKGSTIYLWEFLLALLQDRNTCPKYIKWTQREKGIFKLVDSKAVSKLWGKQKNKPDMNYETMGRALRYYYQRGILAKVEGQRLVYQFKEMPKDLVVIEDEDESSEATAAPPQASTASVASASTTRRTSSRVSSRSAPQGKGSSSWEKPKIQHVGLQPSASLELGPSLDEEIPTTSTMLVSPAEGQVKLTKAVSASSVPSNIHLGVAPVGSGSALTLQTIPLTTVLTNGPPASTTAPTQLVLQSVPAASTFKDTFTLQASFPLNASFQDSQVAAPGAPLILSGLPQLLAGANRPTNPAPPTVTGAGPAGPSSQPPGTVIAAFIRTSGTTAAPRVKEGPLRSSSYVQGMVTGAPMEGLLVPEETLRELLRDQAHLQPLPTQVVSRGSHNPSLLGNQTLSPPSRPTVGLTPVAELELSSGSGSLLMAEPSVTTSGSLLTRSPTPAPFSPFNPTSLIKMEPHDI

Turning to TGAACC, the binding signal with FEV was 1.12 fold enrichment (6-mer frequency, TF over GST control); in the assay with ETV5, 1.21 fold enrichment (6-mer frequency, TF over GST control); in the assay with SPIC it was 1.1 fold enrichment (6-mer frequency, TF over GST control); with ELF4, 1.15 fold enrichment (6-mer frequency, TF over GST control); with ELK4 it was 1.19 fold enrichment (6-mer frequency, TF over GST control); with ETV2, 1.01 fold enrichment (6-mer frequency, TF over GST control). Besides, the binding signal with ELF3 was 1.12 fold enrichment (6-mer frequency, TF over GST control); with ETV1, 1.2 fold enrichment (6-mer frequency, TF over GST control).

For GTCCTT, the binding signal with FEV was 1.29 fold enrichment (6-mer frequency, TF over GST control); in the assay with ETV5, 1.19 fold enrichment (6-mer frequency, TF over GST control); with SPIC, 1.23 fold enrichment (6-mer frequency, TF over GST control); with ELF4, 1.21 fold enrichment (6-mer frequency, TF over GST control); with ELK4, 1.15 fold enrichment (6-mer frequency, TF over GST control); with ETV2, 1.31 fold enrichment (6-mer frequency, TF over GST control). Moreover, the binding signal is 1.16 fold enrichment (6-mer frequency, TF over GST control) in the assay with ELF3 and 1.13 fold enrichment (6-mer frequency, TF over GST control) in the assay with ETV1.

In the case of CCCACC, the binding signal in the assay with FEV is 1.17 fold enrichment (6-mer frequency, TF over GST control); in the assay with ETV5, 1.16 fold enrichment (6-mer frequency, TF over GST control); with SPIC it was 1.21 fold enrichment (6-mer frequency, TF over GST control); with ELF4 it was 1.19 fold enrichment (6-mer frequency, TF over GST control); with ELK4 it was 1.26 fold enrichment (6-mer frequency, TF over GST control); in the assay with ETV2, 1.15 fold enrichment (6-mer frequency, TF over GST control). Besides, the binding signal with ELF3 was 1.41 fold enrichment (6-mer frequency, TF over GST control); in the assay with ETV1, 1.14 fold enrichment (6-mer frequency, TF over GST control).

With CATGGT, the binding signal is 1.08 fold enrichment (6-mer frequency, TF over GST control) in the assay with FEV; 1.24 fold enrichment (6-mer frequency, TF over GST control) with ETV5; 1.39 fold enrichment (6-mer frequency, TF over GST control) in the assay with SPIC; 1.32 fold enrichment (6-mer frequency, TF over GST control) with ELF4; 1.32 fold enrichment (6-mer frequency, TF over GST control) with ELK4; 1.13 fold enrichment (6-mer frequency, TF over GST control) with ETV2. Moreover, the binding signal with ELF3 was 1.35 fold enrichment (6-mer frequency, TF over GST control); with ETV1, 1.29 fold enrichment (6-mer frequency, TF over GST control).

On to GTACAC, for which the binding signal is 1.2 fold enrichment (6-mer frequency, TF over GST control) with FEV; 1.27 fold enrichment (6-mer frequency, TF over GST control) in the assay with ETV5; 1.33 fold enrichment (6-mer frequency, TF over GST control) with SPIC; 1.29 fold enrichment (6-mer frequency, TF over GST control) in the assay with ELF4; 1.23 fold enrichment (6-mer frequency, TF over GST control) with ELK4; 1.17 fold enrichment (6-mer frequency, TF over GST control) with ETV2. Also, the binding signal with ELF3 is 1.26 fold enrichment (6-mer frequency, TF over GST control); with ETV1 it was 1.2 fold enrichment (6-mer frequency, TF over GST control).

On to CACCAA, for which the binding signal was 1.12 fold enrichment (6-mer frequency, TF over GST control) with FEV; 1.1 fold enrichment (6-mer frequency, TF over GST control) with ETV5; 1.12 fold enrichment (6-mer frequency, TF over GST control) in the assay with SPIC; 1.12 fold enrichment (6-mer frequency, TF over GST control) in the assay with ELF4; 1.13 fold enrichment (6-mer frequency, TF over GST control) with ELK4; 1.12 fold enrichment (6-mer frequency, TF over GST control) in the assay with ETV2. Also, the binding signal in the assay with ELF3 is 1.1 fold enrichment (6-mer frequency, TF over GST control); in the assay with ETV1 it was 1.01 fold enrichment (6-mer frequency, TF over GST control).

As for CCGGGT, the binding signal was 1.02 fold enrichment (6-mer frequency, TF over GST control) in the assay with FEV; 1.26 fold enrichment (6-mer frequency, TF over GST control) with ETV5; 1.19 fold enrichment (6-mer frequency, TF over GST control) with SPIC; 1.15 fold enrichment (6-mer frequency, TF over GST control) with ELF4; 1.09 fold enrichment (6-mer frequency, TF over GST control) with ELK4; 1.15 fold enrichment (6-mer frequency, TF over GST control) with ETV2. Further, the binding signal in the assay with ELF3 was 1.12 fold enrichment (6-mer frequency, TF over GST control); with ETV1 it was 1.17 fold enrichment (6-mer frequency, TF over GST control).

Values taken from paper PMC7862700, “An all-to-all approach to the identification of sequence-specific readers for epigenetic DNA modifications on cytosine”.
